# HT1080 IDH1KD tx – HT-1080 IDH1 knockdown cell toxicity (counter line). HT-1080 IDH1 knockdown viability, ATP luminescence, 48 h. Potency, µM (highest dose often 46.1 µM), without a hit: at the highest dose activity, negative = toxicity, most hits filed as cytotoxic. actives 2% (n = 360,000). AID 686971;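 note: potency is the fitted concentration of half-maximal effect; 0% = DMSO wells and -100% = cell-free medium wells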
#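 CellTiter-Glo luminescence after 48 h compound exposure at 37 degrees C of IDH1-knockdown HT-1080 cells in 5% FBS RPMI. %Activity scaled between DMSO wells and cell-free media wells, with curves fitted and assigned curve classes.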
# KB-V1 cytotox – kills drug-selected multidrug resistant KB-V1 cells; Potency, µM (titrated, usually from 46.1 µM), actives largely listed as cytotoxic; KB-V1 MDR cells viability, CellTiter-Glo, 72 h; AID 1347076; actives 3.4% (n = 400,000); note: potency is the fitted concentration of half-maximal effect; nearly all actives have a fitted effect of over 60% in size
#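 In this primary screen, KB-V1 cells overexpressing P-gp are incubated with library compounds (lowest to highest concentration) for 72 h at 37 degrees C before a luminescent ATP viability read.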
# IL-1B inflam inh – inflammasome signaling inhibition, IL-1 beta readout. THP-1 LPS/ATP IL-1B secretion, AlphaLISA, 16 h; stronger effect = lower value. activity change, % at 57.5 µM. actives 4.7% (n = 360,000); in the data active = activity change below about -50%; inconclusive = mostly about -30% to -49%
#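 THP-1 cells pretreated 1 hr with compounds (up to 57.5 uM final), then stimulated with LPS (250 ng/mL final) plus ATP (1.25 mM final); secreted IL-1B measured by AlphaLISA after 16 hr, decreased signal indicating inhibition.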
# KB-3-1 tox – kills parental KB-3-1 adenocarcinoma cells; KB-3-1 viability, CellTiter-Glo ATP luminescence, 72 h; Potency, µM (series often up to 46.1 µM), usual class: cytotoxic; actives 1.4% (n = 400,000); note: potency is the fitted concentration of half-maximal effect; nearly all actives have a fitted effect of over 60% in size
#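 Cells are dispensed, compounds pinned in, plates held at 37 °C for 72 h, then CellTiter-Glo is added and luminescence read after 10 minutes. Cell line: parental KB-3-1 in phenol-red-free DMEM, 10% FBS.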
# HT1080-NT tox – kills 2HG-producing HT-1080-NT fibrosarcoma cells; Potency, µM (doses to about 46.1 µM), without a hit: at the top dose activity, negative = less viability, most hits filed as cytotoxic; actives 1.6% (n = 360,000); HT-1080-NT fibrosarcoma viability, CellTiter-Glo ATP luminescence, 48 h;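 note: NT is the 2HG producing partner of a matched IDH1 knockdown line; potency is the fitted concentration of half-maximal effect; 0% = DMSO-treated cells and -100% = media-only wells without cells; nearly all actives have a fitted effect of over 55% in size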
#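 Viability of the 2HG-overproducing fibrosarcoma line after 48 hours of compound exposure at 37 degrees C was determined by luminescence with CellTiter-Glo, and concentration-effect curves were then fitted and categorized.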
# * hit, by the source's call; i = inactive; ? = inconclusive; . = no result shown; [ ] = remark or other dose. Most compounds without a hit are left out; they make up all but 8.8% or so of the library. Unless noted, calls come from the whole dose curve; as a rule, active = well fitted curve in the direction sought with a large enough effect; inconclusive = small, poorly fitted or top-dose-only effect, or another doubt; inactive = no such curve, though single readings can be large; an effect the other way counts as inactive or inconclusive. Unless noted, % is set by controls: 0 for no effect and ±100 for the full control effect.
SMILES,HT1080 IDH1KD tx,KB-V1 cytotox,IL-1B inflam inh,KB-3-1 tox,HT1080-NT tox
O=C(CN1CCN(Cc2ccccc2)CC1)Nc1cccc(S(=O)(=O)N2CCCCCC2)c1,?,?,-69*,i,-26%
Oc1c(C(Nc2nccs2)c2ccc(C(F)(F)F)cc2)ccc2cccnc12 (stereo not drawn),?,?,-103*,?,?
O=C(CNS(=O)(=O)Cc1ccccc1)NNc1ccccc1,4.1µM*,i,6,i,?
COc1cccc(N2CCN(C(=O)CCCn3c(=O)[nH]c4ccc(Br)cc4c3=O)CC2)c1,.,i,.,i,.
Cc1nc(N2CCN(C(=O)c3ccco3)CC2)c2oc3ccccc3c2n1,?,?,?,12µM*,?
CCn1c([N+](=O)[O-])nc2c1c(=O)[nH]c(=O)n2C,21µM*,?,-99*,?,18µM*
Cc1nc2c(c3c1[nH]c1ccccc13)C(O)CC(C)(C)C2 (stereo not drawn),-1%,16µM*,-11,?,0%
Cc1ccc(S(=O)(=O)Nc2nc3ccccc3nc2N2CCOCC2)cc1,11%,i,14,i,0%
O=C(c1ccc(Cl)cc1)C1CCCN(Cc2cccn2-c2cccnc2)C1 (stereo not drawn),-24%,i,-56*,i,-22%
Cc1cc(/C=c2/sc3nc4ccccc4n3c2=O)c(C)n1-c1ccccn1,6%,?,-58*,?,-20%
COc1ccc(-c2cc(C(=O)N3CCN(C(c4ccccc4)c4ccccc4)CC3)no2)cc1OC,-16%,i,-2,i,8%
Cc1cc2ncn(-c3ncnc4sc(C)c(C)c34)c2cc1C,-4%,i,1,i,-3%
CCOC(=O)N1CCN(c2nc(SC)nc3sc4c(c23)CC(C)(C)OC4)CC1,9%,i,8,i,12%
Cc1ccc(NC(=O)OCc2ccccc2S(C)=O)cc1 (stereo not drawn),-12%,?,-1,i,-1%
CCCc1cc(=O)oc2c(C)c3c(cc12)CN(CCc1ccc(Cl)cc1)CO3,.,i,.,i,.
CC(C)Cn1c(N)c(C(=O)COC(=O)C2CC(=O)N(Cc3ccccc3Cl)C2)c(=O)n(C)c1=O (stereo not drawn),-12%,i,-61*,i,?
CCOC(=O)c1cc(NC(=O)N(CC)C2CCCCC2)c(C)nc1C,-6%,23µM*,26,i,8%
CC(C)Oc1ccc(-c2nc(NCC3CCCO3)c3ccccc3n2)cc1 (stereo not drawn),?,i,-79*,i,-13%
COc1ccc(CN(Cc2cc3ccc(C)cc3[nH]c2=O)Cc2nnnn2C2CCCC2)cc1,-25%,i,-58*,i,1%
O=C(NC1CCCCCCC1)c1cc(COc2ccc3ncccc3c2)on1,-20%,1.8µM*,?,2.6µM*,-15%
CCC(=O)Nc1cc(-c2nn(C)c(=O)c3ccccc23)ccc1OC,-19%,12µM*,-1,i,3%
Cc1ccc(Cn2nnnc2CN2CCC(NC(=O)c3ccc(Br)cc3)CC2)cc1,0%[9.24 µM],18µM*,-4,i,-3%
CCC(O)c1cc2c(cc1NC(=O)c1ccccc1F)OCCO2 (stereo not drawn),.,i,.,i,.
COc1ccc(/C=N/NC(=S)Nc2ccccc2[N+](=O)[O-])cc1O,?,12µM*,-4,?,-26%
Cc1c(C=O)c(=O)n(-c2ccccc2)n1-c1ccccc1,9%,i,0,i,7%
SMILES,HT1080 IDH1KD tx,KB-V1 cytotox,IL-1B inflam inh,KB-3-1 tox,HT1080-NT tox
C/C(=N/NC(=O)c1ccccn1)c1ccncc1,10%,i,-6,i,6%
COCCCNCC1C(Oc2ccc(Cl)cc2)C(=O)N1c1ccccc1C (stereo not drawn),-12%,i,-76*,i,-29%
Cc1ccc(S(=O)(=O)N2CCCC2)cc1C(=O)NCc1ccccc1CN1CCCC1,5%,i,-13,i,-5%
O=C(COC(=O)c1c2c(nc3ccccc13)/C(=C/c1ccco1)CC2)NC1CCCC1,-13%,16µM*,-61*,i,2%
Cc1ccc2nc(NC(=O)c3ccccc3F)sc2c1,-2%,?,6,i,-7%
CCCCCCCCCCCC(=O)NC(C(=O)OCC)C(O)c1cccc([N+](=O)[O-])c1 (stereo not drawn),?,?,-79*,?,?
Cc1ccccc1CNS(=O)(=O)c1c(C(=O)N2CCCCC2)c(C)n(C)c1C,7%,i,-9,i,2%
COc1ccc(Nc2ncnc3scc(-c4ccc(F)cc4)c23)cc1,.,?,.,i,.
CCN(CC(=O)NCc1ccc(F)cc1)C(=O)/C=C/c1ccc(S(=O)(=O)N(CC)CC)cc1,4.6µM*,?,41,?,16µM*
CN(C)CCSc1nc(-c2ccccc2)nc2c1CCC2,1%,i,-1,i,-1%
CCOC(=O)C1(CCCc2ccccc2)CCN(C2CCSCC2)CC1,-6%,i,14,i,1%
COc1cc(/C=N/NC(=O)NC23CC4CC(CC(C4)C2)C3)ccc1OCC(N)=O,2%,i,-8,i,-5%
Cc1ccc(/C=N/Nc2ncc(Cl)cc2Cl)s1,7.1µM*,?,-2,?,6.3µM*
COc1ccc(-c2ccc(CNc3ccc4[nH]c(=O)[nH]c4c3)o2)cc1Cl,.,i,.,i,.
Cc1snc(SCC(=O)c2ccc(Cl)cc2)c1C#N,6%,21µM*,-3,i,-1%
CCOc1ccc(N(CC(=O)NC2CCCC2)C(=O)CSc2nnc(COc3ccccc3)o2)cc1,-6%[9.24 µM],i,-55*,i,-17%
O=C(CCCN1C(=O)c2ccccc2C1=O)Nc1nnc(C2CC2)s1,1%,i,36,i,6%
C#CCN1C(=O)S/C(=C\c2ccc(-c3ccc(C(=O)O)cc3C)o2)C1=O,-8%,i,30,i,2%
Cc1ccccc1NC(=O)c1ccc(OCC(=O)Nc2ccccc2F)cc1,0%,i,-26,i,-1%
CC(O)(c1ccc(F)c(F)c1)c1nc(-c2ccc(S(C)(=O)=O)cc2)cs1 (stereo not drawn),?,21µM*,3,?,-20%
Cc1cc(/C=N/NC(=O)c2ccncc2)c(C)n1-c1ccccc1,-4%,i,0,i,-3%
COc1ccc(Br)c(Cn2c(C)c(C(=O)NCc3cccc([N+](=O)[O-])c3)sc2=O)c1,-4%,?,-18,i,-2%
CC(C)Cc1nc2oc3c(Cl)ncnc3c2c2c1CCC2,?,i,-102*,i,2%
CC(C)C[C@@H](CN1CCC[C@H]1CN1C(=O)C(=O)NC[C@@H]1Cc1ccccc1)N1C[C@H](Cc2ccccc2)N(CC2CCCCC2)C(=O)C1=O,?,i,0,?,?
COc1ccc(C(=O)c2sc3nc(C)cc(-c4cccs4)c3c2N)cc1OC,3%,?,-80*,i,-4%
